The values below come from PubChem BioAssay.

Activity calls are given as the source filed them. How the calls were made is not given here.

This assay deals with Pantothenate synthetase (Mycobacterium tuberculosis (strain ATCC 25618 / H37Rv)) (UniProt P9WIL5). As to the kind of experiment: Recombinant Mtb pantothenate synthetase (PanC) inhibitors, coupled enzyme, confirmatory (AID 375).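 Further: 0% = full reaction with vehicle and 100% = no enzyme background.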 The following applies: coupled enzyme assay; at 10 µM, active compounds read high.
Pantothenate synthetase (Mycobacterium tuberculosis (strain ATCC 25618 / H37Rv)), sequence (P9WIL5 whole entry, looked up): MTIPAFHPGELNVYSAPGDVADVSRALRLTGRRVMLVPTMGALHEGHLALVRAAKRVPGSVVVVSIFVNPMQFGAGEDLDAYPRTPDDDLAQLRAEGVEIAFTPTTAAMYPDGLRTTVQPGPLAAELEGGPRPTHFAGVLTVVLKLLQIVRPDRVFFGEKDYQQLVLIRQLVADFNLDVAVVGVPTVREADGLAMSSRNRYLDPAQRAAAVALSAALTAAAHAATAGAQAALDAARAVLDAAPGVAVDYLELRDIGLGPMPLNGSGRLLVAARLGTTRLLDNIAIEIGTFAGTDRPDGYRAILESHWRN
In the case of `COc1ccc(NC(=O)CCNC(=O)Cn2ccc3ccccc3c2=O)c(OC)c1`, the inhibition was 0% (inactive). For the compound `CCOC(=O)C1CCN(c2c(N3CCCCCC3)c(=O)c2=O)CC1`, the inhibition was 2% (inactive).

As to `COC(=O)c1cccc(NC(=O)C2COc3ccccc3O2)c1C` (stereo not given), the inhibition was 0% (inactive). Take `COc1ccc(C(c2nnnn2C2CCCC2)N2CCN(C3CCCC3)CC2)cc1OC` (stereo not given): the inhibition is 4% (inactive). In the case of `CCNC(=O)C1CC(=O)N(Cc2ccc3c(c2)OCO3)C(=Nc2ccc(OCC)cc2)S1` (stereo not given), the inhibition was 0% (inactive). For the compound `O=C(Nc1cccc(F)c1)C1C2C=CC3(CN(CCCN4CCOCC4)C(=O)C13)O2` (stereo not given), the inhibition is 0% (inactive). As to `CC(OC(=O)C1CC=CCC1C(N)=O)C(Cl)=C(Cl)Cl` (stereo not given), the inhibition is 0% (inactive). Turning to `COc1cccc(OCCOCCN(C)CCO)c1`, the inhibition was 2% (inactive). Regarding `Cc1ccc(C(=O)CSc2n[nH]c(-c3ccco3)n2)cc1C`, the inhibition is 1% (inactive). For the compound `CCSc1nnc(NC(=O)c2ccccn2)s1`, the inhibition is 1% (inactive). In the case of `COCCn1nnnc1CN(CCCN1CCOCC1)Cc1cc2c(C)ccc(C)c2[nH]c1=O` it was 0% (inactive); in that of `CC(NC(=O)c1cn(C)c2ccc(S(=O)(=O)N3CCCC3)cc2c1=O)c1ccc2c(c1)OCCO2` (stereo not given), 0% (inactive); in that of `CCOc1ccc2[nH]c(=O)c(C(c3nnnn3Cc3ccco3)N3CCC(C)CC3)cc2c1` (stereo not given), 0% (inactive). With `COc1ccc(C)cc1C(=O)CCC(=O)Nc1ccccc1N1CCOCC1`, the inhibition was 2% (inactive). On to `COCCNC(=O)c1ccc2c(c1)nc(C)n2-c1cccc(F)c1`, for which the inhibition was 9% (inactive).

Take `O=C(c1ccccc1)N1CCCCC(Sc2nnnn2-c2ccccc2)C1=O` (stereo not given): the inhibition is 0% (inactive). `CC(C)(C)SCCNC(=O)CSc1ccccc1`: the inhibition is 7% (inactive). In the case of `Cc1ccccc1-c1nc(Cc2ccccc2)no1` it was 1% (inactive); in that of `CCCC(CCC)n1[nH]c(=O)c2c(C)cc(C)nc21`, 0% (inactive); in that of `Cc1ccc(C)c2[nH]c(=O)c(CCNC(=O)c3ccc(S(=O)(=O)N(C)C)cc3)cc12`, 0% (inactive).

On to `Cc1ncc(CO)c2c1OC(C)(C)OC2`, for which the inhibition is 0% (inactive). Take `CC[N+](C)(C)c1cccc(O)c1`: the inhibition is 0% (inactive). With `COc1cccc2cc(C(=O)N3CCN(c4ccc(C)cc4C)CC3)c(=O)oc12`, the inhibition is 0% (inactive). Turning to `Cc1cc(C(=O)CSc2nnc(-c3ccccc3)n2C)c(C)n1C`, the inhibition was 0% (inactive). In the case of `Cc1cc(NC(=O)C(C)(C)C)no1` it was 0% (inactive). `O=C(CSc1nnc(-c2ccco2)c(-c2ccco2)n1)Nc1ccccc1`: the inhibition was 2% (inactive). Take `CCOC(=O)CN(C)Cc1c[nH]c2ccccc12`: the inhibition is 14% (inactive). As for `Cc1cc(=O)n2nc(N3CCCC(C(=O)N4CCN(C)CC4)C3)sc2n1` (stereo not given), the inhibition is 1% (inactive). With `Cc1cc2c(=O)n(Cc3ccco3)c(SCC(=O)NCc3ccco3)nc2s1` the figure was 3% (inactive). As for `CCOC(=O)Cn1c(=N)n(CCOc2cccc(C)c2)c2ccccc21`, the inhibition is 0% (inactive). `O=C(Nc1ccc(Cc2ccc(NC(=O)N3CCOCC3)cc2)cc1)N1CCOCC1`: the inhibition was 2% (inactive). Consider `COC(=O)C1=C(C)n2nnnc2NC1c1ccc(Cl)cc1` (stereo not given), for which the inhibition was 2% (inactive). With `Cc1ccc(C(=O)NC2CC3CCCC(C2)N3C(=O)NC2CCCCC2)cc1` (stereo not given) the figure was 8% (inactive); with `CC(=O)Nc1ccc(S(=O)(=O)Nc2nc3c(s2)CCCC3)cc1`, 2% (inactive). On to `COc1cccc(-c2nnc3sc(-c4ccc(C)cc4)nn23)c1`, for which the inhibition is 0% (inactive).

Regarding `CCN(CC)S(=O)(=O)c1ccc(C(=O)Oc2ccc3c(c2)OCO3)cc1`, the inhibition is 2% (inactive).

`COc1cccc(-c2noc(CCC(=O)NC3CCCCC3)n2)c1`: the inhibition is 1% (inactive). With `Cc1ccc(S(=O)(=O)N2CCN(CCO)CC2)cc1-c1nnc2c3ccccc3c(C)nn12`, the inhibition was 0% (inactive).

Regarding `O=C(c1csc2ccccc12)N1CCCCCC1`, the inhibition was 2% (inactive). Take `Cc1nc2ccccc2c(=O)n1CC(=O)N1CCOCC1`: the inhibition is 2% (inactive).

The term inhibition denotes the drop in the measured response relative to a control, in per cent.
